Results taken from PubChem BioAssay (NCATS).
Records with an inconclusive call do not appear. A call without a number means that no potency is given here. Active and inactive are the calls of the source. Calls follow the shape of the dose curve; as a rule, active = well fitted cell-killing curve with a large enough effect; inconclusive = small, poorly fitted or top-dose-only effect, or effect the other way; inactive = no such curve, though single readings can be large or run the other way.

Tests used:
[1] = Quantitative High-Throughput drug screen in 47 multiple myeloma cell lines against the NCATS MIPE library collection: Karpas620_DSMZ cell viability assay (AID 1918959); details: Karpas620 myeloma viability, CellTiter-Glo ATP luminescence, 48 h; series mostly up to 45.8 µM; also: nearly all actives have a fitted effect of over 30% in size; also: potency is read from the fitted curve at half-maximal effect
Method in brief: (§1)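 Steps: seed 500 cells per well; pin-transfer MIPE 4.0 library; incubate 48 h at 37C, 5% CO2, humidified; add CellTiter-Glo, 5 min room temperature; read luminescence.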

[2] = Quantitative High-Throughput drug screen in 47 multiple myeloma cell lines against the NCATS MIPE library collection: KMM1_JCRB cell viability assay (AID 1918960); details: KMM1 myeloma viability, CellTiter-Glo ATP luminescence, 48 h; series mostly up to 45.8 µM; also: nearly all actives have a fitted effect of over 30% in size; also: potency is read from the fitted curve at half-maximal effect
Method in brief: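 CellTiter-Glo luminescence after 48 h exposure gives viability, scaled between DMSO-only (100%) and media-only (0%) controls. Library compounds are pinned onto 500 myeloma cells per well, incubated at 37C with 5% CO2.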

[3] = Quantitative High-Throughput drug screen in 47 multiple myeloma cell lines against the NCATS MIPE library collection: KHM11_PLB cell viability assay (AID 1918962); details: KHM11 myeloma cell viability, CellTiter-Glo ATP luminescence, 48 h; series mostly up to 45.8 µM; also: nearly all actives have a fitted effect of over 35% in size; also: potency is read from the fitted curve at half-maximal effect
Method in brief: as §1

[4] = Quantitative High-Throughput drug screen in 47 multiple myeloma cell lines against the NCATS MIPE library collection: H1112_PLB cell viability assay (AID 1918967; also: nearly all actives have a fitted effect of over 30% in size; also: potency is read from the fitted curve at half-maximal effect); details: H1112 myeloma cells viability, ATP luminescence, 48 h; series mostly up to 45.8 µM
Method in brief: (§2)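 Inhibition of cell viability is measured here. Each line was plated at 500 cells per well, treated with MIPE 4.0 drugs, kept 48 hours at 37C, then assayed for ATP content by CellTiter-Glo luminescence.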

[5] = Quantitative High-Throughput drug screen in 47 multiple myeloma cell lines against the NCATS MIPE library collection: ARP1_JJKsccF8 cell viability assay (AID 1918928; also: nearly all actives have a fitted effect of over 40% in size; also: potency is read from the fitted curve at half-maximal effect); details: ARP1 myeloma cells viability, CellTiter-Glo ATP, 48 h; series mostly up to 45.8 µM
Description: (§3) PI: Beverly A. Mock Ph.D.
(§4) Laboratory of Cancer Biology and Genetics,
(§5) Center for Cancer Research, National Cancer Institute,
(§6) National Institute of Health, Bethesda, Maryland
(§7) Drug resistance and disease progression are common in multiple myeloma (MM) patients, underscoring the need for new therapeutic combinations. […] We hypothesized that effective combinations would reduce MYC expression and enhance p16 activity. […] These preclinical data identify potentially useful drug combinations for evaluation in drug-resistant MM and reveal potential mechanisms of combined drug sensitivity.
(§8) Described herein is the primary MIPE qHTS used to cherrypick compounds. Validated compounds were then further tested for potential synergistic activiy.
(§9) [1] Peat TJ, Gaikwad SM, Dubois W, Gyabaah-Kessie N, Zhang S, Gorjifard S, Phyo Z, Andres M, Hughitt VK, Simpson RM, Miller MA, Girvin AT, Taylor A, Williams D, D'Antonio N, Zhang Y, Rajagopalan A, Flietner E, Wilson K, Zhang X, Shinn P, Klumpp-Thomas C, McKnight C, Itkin Z, Chen L, Kazandijian D, Zhang J, Michalowski AM, Simmons JK, Keats J, Thomas CJ, Mock BA. Drug combinations identified by high-throughput screening promote cell cycle transition and upregulate Smad pathways in myeloma. Cancer Lett. 2023 Aug 1;568:216284. doi: 10.1016/j.canlet.2023.216284. Epub 2023 Jun 24. PMID: 37356470; PMCID: PMC10408729.
(§10) SEQUENCE No. (e.g., 1, 2, 3, etc.); […] (e.g., Cells, Incubation, Reagent, etc.); VALUE and DESCRIPTION.
(§11) 1; Cells; 5 uL; white, solid bottom 1536-well Greiner assay plate.
(§12) 2; Compounds; 23 nL; Kalypsis pin tool (Wako USA) equipped with a 1536-well pin head to transfer to the assay plates.
(§13) 3; Incubation; 48 hours; 37C incubation.
(§14) 4; Reagent;5uL; CellTiter Glo (Promega).
(§15) 5; Detector; 425V; Luminescence; Viewlux PerkinElmer.
(§16) NOTES (numbers refer to Sequence numbers above)
(§17) 1. The cell-based screening methods employed in this study were like those previously published. Briefly, the corresponding myeloma cell lines were screened in 1,536-well plates with 500 cells, 5-uL per well for inhibition of cell viability (assessed by measuring ATP levels with CellTiterGlo).
2. NCATS MIPE 4.0 library of approved and investigational drugs were added using the Kalypsis pin tool. Wells treated with DMSO only for 100% viability and media only cells for 0% viability were used as controls.
(§18) 3. The assay plates were covered and incubated for 48 hours in a 37C, 5% CO2 incubator with controlled humidity.
(§19) 4. After 48 hours, CellTilter-GloTM luminescent substrate mix (Promega) reagent was added to the assay plate and plates we incubated for 5 min at room temperature.
(§20) 5. Signal was measured as median relative luminescence units on a ViewLux (PerkinElmer) multiplate reader.
(§21) [1] Heske CM, Davis MI, Baumgart JT, Wilson K, Gormally MV, Chen L, Zhang X, Ceribelli M, Duveau DY, Guha R, Ferrer M, Arnaldez FI, Ji J, Tran HL, Zhang Y, Mendoza A, Helman LJ, Thomas CJ. Matrix Screen Identifies Synergistic Combination of PARP Inhibitors and Nicotinamide Phosphoribosyltransferase (NAMPT) Inhibitors in Ewing Sarcoma. Clin Cancer Res. 2017 Dec 1;23(23):7301-7311. doi: 10.1158/1078-0432.CCR-17-1121. Epub 2017 Sep 12. PMID: 28899971; PMCID: PMC6636827.

[6] = Quantitative High-Throughput drug screen in 47 multiple myeloma cell lines against the NCATS MIPE library collection: Karpas417_ECACC cell viability assay (AID 1918961); details: Karpas417 myeloma viability, CellTiter-Glo ATP luminescence, 48 h; series mostly up to 45.8 µM; also: potency is read from the fitted curve at half-maximal effect
Method in brief: (§22)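 CellTiter-Glo luminescence (ATP) after 48 h compound exposure, 37C/5% CO2; 500 cells/well; MIPE 4.0 approved/investigational drugs pinned in; DMSO = 100%, media only = 0% viability.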

[7] = Quantitative High-Throughput drug screen in 47 multiple myeloma cell lines against the NCATS MIPE library collection: JIM1_ECACC cell viability assay (AID 1918964); details: JIM1 myeloma viability, CellTiter-Glo ATP luminescence, 48 h; series mostly up to 45.8 µM
Method in brief: as §2

[8] = Quantitative High-Throughput drug screen in 47 multiple myeloma cell lines against the NCATS MIPE library collection: JJN3_DSMZ cell viability assay (AID 1918966; also: nearly all actives have a fitted effect of over 50% in size; also: potency is read from the fitted curve at half-maximal effect); details: JJN3 myeloma cells viability, CellTiter-Glo ATP, 48 h; series mostly up to 45.8 µM
Description: as §3, §4, §5, §6, §7, §8, §9, §10, §11, §12, §13, §14, §15, §16, §17
2. NCATS MIPE 4.0 library of approved and investigational drugs were added using the Kalypsis pin tool. Wells treated with DMSO only for 100% viability and media only wells for 0% viability were used as controls.
as §18, §19, §20, §21

[9] = Quantitative High-Throughput drug screen in 47 multiple myeloma cell lines against the NCATS MIPE library collection: ARD_JJKsccE7 cell viability assay (AID 1918929; also: potency is read from the fitted curve at half-maximal effect); details: ARD myeloma cell line viability, CellTiter-Glo, 48 h; series mostly up to 45.8 µM
Method in brief: as §2

[10] = Quantitative High-Throughput drug screen in 47 multiple myeloma cell lines against the NCATS MIPE library collection: INA6_PLB cell viability assay (AID 1918965; also: nearly all actives have a fitted effect of over 55% in size; also: potency is read from the fitted curve at half-maximal effect); details: INA6 myeloma viability, CellTiter-Glo ATP luminescence, 48 h; series mostly up to 45.8 µM
Method in brief: as §22

## CN1C(=O)COc2c(C(=O)NC3CN4CCC3CC4)cc(Cl)cc21 (stereo not drawn)
[1]
  Potency: inactive
[2]
  Potency: inactive
[3]
  Potency: inactive
[4]
  Potency: inactive

## C[C@]12CC[C@H]3[C@@H](CC[C@@]45O[C@H]4C(O)=C(C#N)C[C@]35C)[C@H]1CC[C@H]2O
[5]
  Potency: inactive
[1]
  Potency: inactive
[2]
  Potency: inactive
[6]
  Potency: inactive
[7]
  outcome: inactive
[8]
  Potency: 18.7 µM (active)

## C[C@]12CC[C@@H]3c4ccc(OC(=O)N(CCCl)CCCl)cc4CC[C@H]3[C@@H]1CC[C@@H]2OP(=O)(O)O
[5]
  Potency: inactive
[9]
  Potency: inactive
[1]
  Potency: inactive
[2]
  Potency: inactive
[7]
  outcome: inactive
[8]
  Potency: inactive
[4]
  Potency: inactive

## C[C@](O)(CS(=O)(=O)c1ccc(F)cc1)C(=O)Nc1ccc(C#N)c(C(F)(F)F)c1
[5]
  Potency: 18.7 µM (active)
[9]
  Potency: 1.05 µM (active)
[2]
  Potency: 8.33 µM (active)
[6]
  Potency: 0.935 µM (active)
[3]
  Potency: 0.833 µM (active)
[10]
  Potency: 1.18 µM (active)
[8]
  Potency: 4.69 µM (active)
[4]
  Potency: 0.662 µM (active)

## CC(NC(C)(C)C)C(=O)c1cccc(Cl)c1 (stereo not drawn)
[5]
  Potency: 13.2 µM (active)
[1]
  Potency: inactive
[10]
  Potency: inactive
[8]
  Potency: inactive

## CCC1(c2ccc(N)cc2)CCC(=O)NC1=O (stereo not drawn)
[5]
  Potency: inactive
[9]
  Potency: inactive
[1]
  Potency: inactive
[2]
  Potency: inactive
[10]
  Potency: inactive
[4]
  Potency: inactive

## COc1cc(OC)c(OC)cc1C=O
[5]
  Potency: inactive
[9]
  Potency: inactive
[1]
  Potency: inactive
[2]
  Potency: inactive
[7]
  outcome: inactive
[10]
  Potency: inactive
[4]
  Potency: inactive

## CC(C)C[C@H](CN)CC(=O)O
[5]
  Potency: inactive
[9]
  Potency: inactive
[1]
  Potency: inactive
[2]
  Potency: inactive
[6]
  Potency: inactive
[3]
  Potency: inactive
[7]
  outcome: inactive
[10]
  Potency: inactive
[4]
  Potency: inactive

## O=C(O)CCCc1ccc(N(CCCl)CCCl)cc1
[9]
  Potency: inactive
[1]
  Potency: inactive
[2]
  Potency: inactive
[10]
  Potency: 18.7 µM (active)
[4]
  Potency: inactive

## CN1C(=O)CCS(=O)(=O)C1c1ccc(Cl)cc1 (stereo not drawn)
[9]
  Potency: inactive
[1]
  Potency: inactive
[2]
  Potency: inactive
[7]
  outcome: inactive
[10]
  Potency: inactive
[8]
  Potency: inactive
[4]
  Potency: 16.6 µM (active)

## O=P1(N(CCCl)CCCl)NCCCO1 (stereo not drawn)
[9]
  Potency: inactive
[1]
  Potency: 18.7 µM (active)
[6]
  Potency: inactive
[3]
  Potency: inactive
[4]
  Potency: inactive

## C[C@]12CCC(=O)C=C1CC[C@@H]1[C@H]3CC[C@](C)(O)[C@@]3(C)CC[C@@H]12
[2]
  Potency: 10.8 µM (active)
[7]
  outcome: inactive
[4]
  Potency: inactive

## CC(C)c1cccc(C(C)C)c1O
[5]
  Potency: inactive
[9]
  Potency: inactive
[1]
  Potency: inactive
[2]
  Potency: inactive
[7]
  outcome: inactive
[10]
  Potency: inactive
[4]
  Potency: inactive
